# In the supplement of paper PMC4466140:
# Experiments:
# Assay in all cases: SPOT peptide array binding signal intensity (averaged, normalized) (arbitrary units (background-subtracted, floor 0; scale differs between SH3 domains)); higher = stronger binding of the SH3 domain to the peptide
# [1] = target: AgAbp1
# Summary of the method: (§1)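 Four yeast species supplied the SH3 domains, which were expressed as GST fusions in E. coli BL21(DE3) and purified on glutathione Sepharose. Incubation with cellulose membranes carrying synthetic 15-mer peptides, cysteines exchanged for serines, ran overnight at 4°C at 10 μg/ml in TBS-based blocking buffer. Binding signal is reported as normalized, background-subtracted spot intensity averaged over replicates, in arbitrary units not shared between domains.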
# [2] = target: AgBbc1
# Summary of the method: as §1
# [3] = target: AgBem1-D1
# Summary of the method: as §1
# [4] = target: AgBzz1-D1
# Summary of the method: as §1
# [5] = target: AgBzz1-D2
# Summary of the method: as §1
# [6] = target: AgCyk3
# Summary of the method: as §1
# [7] = target: AgFus1
# Summary of the method: as §1
# [8] = target: AgHof1
# Summary of the method: as §1
# [9] = target: AgHse1
# Summary of the method: as §1
# [10] = target: AgLsb1
# Summary of the method: as §1
# [11] = target: AgLsb4
# Summary of the method: as §1
# [12] = target: AgMyo5
# Summary of the method: as §1
# [13] = target: AgNbp2
# Summary of the method: as §1
# [14] = target: AgRvs167
# Summary of the method: as §1
# [15] = target: AgSho1
# Summary of the method: as §1
# [16] = target: AgSla1-D1-D2
# Summary of the method: as §1
# [17] = target: AgSla1-D3
# Summary of the method: as §1
# [18] = target: CaAbp1-D1
# Summary of the method: as §1
# [19] = target: CaAbp1-D2
# Summary of the method: as §1
# [20] = target: CaBbc1
# Summary of the method: as §1
# [21] = target: CaBem1-D1
# Summary of the method: as §1
# [22] = target: CaBzz1-D1
# Summary of the method: as §1
# [23] = target: CaBzz1-D2
# Summary of the method: as §1
# [24] = target: CaCyk3
# Summary of the method: as §1
# [25] = target: CaFus1
# Summary of the method: as §1
# [26] = target: CaHof1
# Summary of the method: as §1
# [27] = target: CaHse1
# Summary of the method: as §1
# [28] = target: CaLsb1
# Summary of the method: as §1
# [29] = target: CaLsb4
# Summary of the method: as §1
# [30] = target: CaMyo5
# Summary of the method: as §1
# [31] = target: CaNbp2
# Summary of the method: as §1
# [32] = target: CaRvs167
# Summary of the method: as §1
# [33] = target: CaRvs167-3
# Summary of the method: as §1
# [34] = target: CaSho1
# Summary of the method: as §1
# [35] = target: CaSla1-D1-D2
# Summary of the method: as §1
# [36] = target: CaSla1-D3
# Summary of the method: as §1
# [37] = target: ScAbp1
# Summary of the method: as §1
# [38] = target: ScBbc1
# Summary of the method: as §1
# [39] = target: ScBem1-D1
# Summary of the method: as §1
# [40] = target: ScBzz1-D1
# Summary of the method: as §1
# [41] = target: ScBzz1-D2
# Summary of the method: as §1
# [42] = target: ScCyk3
# Summary of the method: as §1
# [43] = target: ScFus1
# Summary of the method: as §1
# [44] = target: ScHof1
# Summary of the method: as §1
# [45] = target: ScHse1
# Summary of the method: as §1
# [46] = target: ScLsb1
# Summary of the method: as §1
# [47] = target: ScLsb2
# Summary of the method: as §1
# [48] = target: ScLsb3
# Summary of the method: as §1
# [49] = target: ScLsb4
# Summary of the method: as §1
# [50] = target: ScMyo3
# Summary of the method: as §1
# [51] = target: ScMyo5
# Summary of the method: as §1
# [52] = target: ScNbp2
# Summary of the method: as §1
# [53] = target: ScPex13
# Summary of the method: as §1
# [54] = target: ScRvs167
# Summary of the method: as §1
# [55] = target: ScSho1
# Summary of the method: as §1
# [56] = target: ScSla1-D1-D2
# Summary of the method: as §1
# [57] = target: ScSla1-D3
# Summary of the method: as §1
# [58] = target: SpAbp1-D1
# Summary of the method: as §1
# [59] = target: SpBbc1
# Summary of the method: as §1
# [60] = target: SpBzz1-D1
# Summary of the method: as §1
# [61] = target: SpBzz1-D2
# Summary of the method: as §1
# [62] = target: SpCyk3
# Summary of the method: as §1
# [63] = target: SpHof1
# Summary of the method: as §1
# [64] = target: SpHof1-2
# Summary of the method: as §1
# [65] = target: SpHof1-3
# Summary of the method: as §1
# [66] = target: SpHse1
# Summary of the method: as §1
# [67] = target: SpLsb1
# Summary of the method: as §1
# [68] = target: SpLsb4
# Summary of the method: as §1
# [69] = target: SpMyo1
# Summary of the method: as §1
# [70] = target: SpNbp2
# Summary of the method: as §1
# [71] = target: SpPex13
# Summary of the method: as §1
# [72] = target: SpRvs167
# Summary of the method: as §1
# [73] = target: SpSla1-D1-D2
# Summary of the method: as §1
# [74] = target: SpSla1-D3
# Summary of the method: as §1
binder,measurement,setting,value
VAPPPLPNRQLPNLD,SPOT peptide array binding signal intensity,[1],1.5
same,SPOT peptide array binding signal intensity,[2],45.5
same,SPOT peptide array binding signal intensity,[3],16
same,SPOT peptide array binding signal intensity,[4],3
same,SPOT peptide array binding signal intensity,[5],≤ 0
same,SPOT peptide array binding signal intensity,[6],≤ 0
same,SPOT peptide array binding signal intensity,[7],≤ 0
same,SPOT peptide array binding signal intensity,[8],247
same,SPOT peptide array binding signal intensity,[9],51
same,SPOT peptide array binding signal intensity,[10],693
same,SPOT peptide array binding signal intensity,[11],5100
same,SPOT peptide array binding signal intensity,[12],364
same,SPOT peptide array binding signal intensity,[13],≤ 0
same,SPOT peptide array binding signal intensity,[14],952
same,SPOT peptide array binding signal intensity,[15],≤ 0
same,SPOT peptide array binding signal intensity,[16],1.5
same,SPOT peptide array binding signal intensity,[17],≤ 0
same,SPOT peptide array binding signal intensity,[18],≤ 0
same,SPOT peptide array binding signal intensity,[19],5
same,SPOT peptide array binding signal intensity,[20],252
same,SPOT peptide array binding signal intensity,[21],≤ 0
same,SPOT peptide array binding signal intensity,[22],14
same,SPOT peptide array binding signal intensity,[23],4
same,SPOT peptide array binding signal intensity,[24],1
same,SPOT peptide array binding signal intensity,[25],≤ 0
same,SPOT peptide array binding signal intensity,[26],2
same,SPOT peptide array binding signal intensity,[27],569
same,SPOT peptide array binding signal intensity,[28],3.25
same,SPOT peptide array binding signal intensity,[29],4840
same,SPOT peptide array binding signal intensity,[30],2.5
same,SPOT peptide array binding signal intensity,[31],28.5
same,SPOT peptide array binding signal intensity,[32],3100
same,SPOT peptide array binding signal intensity,[33],≤ 0
same,SPOT peptide array binding signal intensity,[34],≤ 0
same,SPOT peptide array binding signal intensity,[35],≤ 0
same,SPOT peptide array binding signal intensity,[36],≤ 0
same,SPOT peptide array binding signal intensity,[37],2
same,SPOT peptide array binding signal intensity,[38],≤ 0
same,SPOT peptide array binding signal intensity,[39],≤ 0
same,SPOT peptide array binding signal intensity,[40],3.5
same,SPOT peptide array binding signal intensity,[41],≤ 0
same,SPOT peptide array binding signal intensity,[42],≤ 0
same,SPOT peptide array binding signal intensity,[43],≤ 0
same,SPOT peptide array binding signal intensity,[44],39.2
same,SPOT peptide array binding signal intensity,[45],10.5
same,SPOT peptide array binding signal intensity,[46],1610
same,SPOT peptide array binding signal intensity,[47],203
same,SPOT peptide array binding signal intensity,[48],8010
same,SPOT peptide array binding signal intensity,[49],4010
same,SPOT peptide array binding signal intensity,[50],321
same,SPOT peptide array binding signal intensity,[51],208
same,SPOT peptide array binding signal intensity,[52],≤ 0
same,SPOT peptide array binding signal intensity,[53],1660
same,SPOT peptide array binding signal intensity,[54],2740
same,SPOT peptide array binding signal intensity,[55],≤ 0
same,SPOT peptide array binding signal intensity,[56],≤ 0
same,SPOT peptide array binding signal intensity,[57],≤ 0
same,SPOT peptide array binding signal intensity,[58],8
same,SPOT peptide array binding signal intensity,[59],≤ 0
same,SPOT peptide array binding signal intensity,[60],176
same,SPOT peptide array binding signal intensity,[61],≤ 0
same,SPOT peptide array binding signal intensity,[62],5
same,SPOT peptide array binding signal intensity,[63],≤ 0
same,SPOT peptide array binding signal intensity,[64],11.5
same,SPOT peptide array binding signal intensity,[65],31
same,SPOT peptide array binding signal intensity,[66],71.5
same,SPOT peptide array binding signal intensity,[67],1020
same,SPOT peptide array binding signal intensity,[68],5980
same,SPOT peptide array binding signal intensity,[69],461
same,SPOT peptide array binding signal intensity,[70],≤ 0
same,SPOT peptide array binding signal intensity,[71],≤ 0
same,SPOT peptide array binding signal intensity,[72],3250
same,SPOT peptide array binding signal intensity,[73],≤ 0
same,SPOT peptide array binding signal intensity,[74],≤ 0
